This note sets out measurements from PubChem BioAssay (Tox21).

Results filed as inconclusive are left out. The source made the active and inactive calls. Unless noted, calls follow the shape of the dose curve; as a rule, active = well fitted curve in the direction sought with a large enough effect in the repeat runs; inconclusive = weak or mixed curves; inactive = no such curve, though single readings can be large; an effect the other way counts as inactive or inconclusive.

A short description of assay [1]: qHTS assay to identify aromatase inhibitors - cell viability counter screen (AID 743084).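 Also: cells stimulated with testosterone during compound exposure; nearly all actives have a fitted effect of over 55% in size.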 Also: potency is read from the fitted curve at half-maximal effect.
The target of assay [2] is Aryl hydrocarbon receptor (Homo sapiens) (UniProt P35869). Put plainly: qHTS assay to identify small molecule that activate the aryl hydrocarbon receptor (AhR) signaling pathway (AID 743085). Also: nearly all actives have a fitted effect of over 15% in size. Also: potency is read from the fitted curve at half-maximal effect.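 As to activation: HG2L7.5c1 human HepG2 liver cells with stably integrated DRE-driven firefly reporter; series mostly up to about 70 µM.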 Put shortly:
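HepG2 cells stably carrying a 20-DRE firefly luciferase reporter (HG2L7.5c1) treated with compound for 24 hr at 37C. Luciferase read by ONE-Glo luminescence, with CellTiter-Fluor viability read first.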
On the technique in general: In qHTS, concentration-response curves come from the screen itself.

Assay [3] can be described thus: qHTS assay to identify small molecule that activate the aryl hydrocarbon receptor (AhR) signaling pathway - cell viability counter screen (AID 743086). Also: nearly all actives have a fitted effect of over 45% in size. Also: potency is read from the fitted curve at half-maximal effect. A digest of the protocol:
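HepG2-AhR-luc (HG2L7.5c1) cells, 4000/well, treated 24 h at 37 C with compound; viability measured as CellTiter-Fluor fluorescence after 30 min in the same wells as the luciferase read.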

Assay [4] addresses Peroxisome proliferator-activated receptor gamma (Homo sapiens) (UniProt P37231). Put plainly: qHTS assay to identify small molecule agonists of the peroxisome proliferator-activated receptor gamma (PPARg) signaling pathway (AID 743094; active = well fitted activation curve with a large enough effect in the signal ratio in the repeat runs, not every such curve was filed as active; the % refers to the signal ratio; also: potency is read from the fitted curve at half-maximal effect). Put shortly:
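Compounds dissolved in DMSO were added to PPARg UAS-bla HEK293H cells for 17 h at 37C, and reporter expression was quantified by fluorescence intensity after 1 h with LiveBLAzer B/G FRET substrate.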

Assay [5] in a line: qHTS assay for small molecule activators of the heat shock response signaling pathway - cell viability counter screen (AID 743209). Also: nearly all actives have a fitted effect of over 50% in size. Put shortly:
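Readout: CellTiter-Glo luminescence, 30 min at room temperature. System: HSE-bla HeLa cells, 1500/well, plated overnight. Treatment: compounds in DMSO, 5 h at 37 C.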

Assay [6] is described as follows: qHTS assay for small molecule activators of the heat shock response signaling pathway (AID 743210; active = well fitted activation curve with a large enough effect in the signal ratio in the repeat runs, with a control signal flat, not every such curve was filed as active; the % refers to the signal ratio; also: series mostly up to about 63 µM). A digest of the protocol: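 HSE-bla HeLa cells (beta-lactamase reporter under heat shock response elements), plated overnight, then exposed to compounds 5 h at 37 C; LiveBLAzer B/G FRET substrate added, 2.5 h at room temperature, fluorescence intensity read.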
Assay [7] can be described thus: qHTS assay to identify small molecule antagonists of the peroxisome proliferator-activated receptor gamma (PPARg) signaling pathway - cell viability counter screen (AID 743194). Also: nearly all actives have a fitted effect of over 55% in size. Put shortly:
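Cytotoxicity counter screen in PPARg-bla HEK293H cells, same wells as reporter assay. Compounds plus 50 nM rosiglitazone (final) for 17 h at 37 C, then viability read by CellTiter-Glo luminescence.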

Assay [8] can be described thus: qHTS assay for small molecule agonists of the antioxidant response element (ARE) signaling pathway - cell viability counter screen (AID 743203; calls by dose curve; also: nearly all actives have a fitted effect of over 55% in size). Put shortly: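 Following 16 hrs of compound treatment at 37C, HepG2 cells with an ARE-controlled beta-lactamase gene were lysed with CellTiter-Glo. Luminescence was read after 30 min at room temperature.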
Assay [9] in a line: qHTS assay for small molecule agonists of the antioxidant response element (ARE) signaling pathway (AID 743202; active = well fitted activation curve with a large enough effect in the signal ratio in the repeat runs, not every such curve was filed as active; the % refers to the signal ratio). Put shortly: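 ARE-bla HepG2 cells (beta-lactamase reporter under the antioxidant response element), plated 5 hours, then exposed to compounds 16 hours at 37 C. LiveBLAzer B/G FRET substrate added for 2 hours at room temperature; fluorescence intensity read.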
Assay [10] deals with Peroxisome proliferator-activated receptor gamma (Homo sapiens) (UniProt P37231). Put plainly: qHTS assay to identify small molecule antagonists of the peroxisome proliferator-activated receptor gamma (PPARg) signaling pathway (AID 743191; calls by dose curve; also: nearly all actives have a fitted effect of over 30% in size; also: potency is read from the fitted curve at half-maximal effect). Put shortly:
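GeneBLAzer PPARg UAS-bla HEK293H cells, 5 h post-plating, exposed to compounds 17 h at 37C. LiveBLAzer B/G FRET substrate added for 1 h at room temperature; beta-lactamase reporter read by fluorescence intensity.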

Aryl hydrocarbon receptor (Homo sapiens), sequence (P35869 whole entry, looked up): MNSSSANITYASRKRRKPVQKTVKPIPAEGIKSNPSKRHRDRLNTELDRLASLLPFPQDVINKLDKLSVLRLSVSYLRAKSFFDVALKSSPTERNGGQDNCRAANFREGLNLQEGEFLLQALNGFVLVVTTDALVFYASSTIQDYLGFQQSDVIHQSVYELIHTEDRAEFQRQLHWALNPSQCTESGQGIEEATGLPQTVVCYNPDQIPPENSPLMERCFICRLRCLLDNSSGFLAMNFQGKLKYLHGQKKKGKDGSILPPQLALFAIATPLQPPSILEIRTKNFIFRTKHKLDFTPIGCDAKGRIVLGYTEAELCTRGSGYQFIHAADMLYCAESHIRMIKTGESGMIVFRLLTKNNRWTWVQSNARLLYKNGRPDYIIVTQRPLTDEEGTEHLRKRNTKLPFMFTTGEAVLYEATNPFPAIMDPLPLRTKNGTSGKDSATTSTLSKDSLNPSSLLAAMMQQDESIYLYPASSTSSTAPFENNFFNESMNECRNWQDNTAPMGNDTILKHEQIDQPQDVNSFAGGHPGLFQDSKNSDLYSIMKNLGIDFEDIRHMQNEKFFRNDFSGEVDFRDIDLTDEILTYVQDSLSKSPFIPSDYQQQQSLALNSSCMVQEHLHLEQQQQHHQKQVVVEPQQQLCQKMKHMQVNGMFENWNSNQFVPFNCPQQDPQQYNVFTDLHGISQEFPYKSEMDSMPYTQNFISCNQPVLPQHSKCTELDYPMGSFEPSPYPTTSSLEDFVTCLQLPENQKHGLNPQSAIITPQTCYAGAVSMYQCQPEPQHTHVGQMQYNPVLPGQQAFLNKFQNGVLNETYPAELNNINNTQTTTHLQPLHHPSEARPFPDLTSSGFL
Peroxisome proliferator-activated receptor gamma (Homo sapiens), sequence (P37231 whole entry, looked up): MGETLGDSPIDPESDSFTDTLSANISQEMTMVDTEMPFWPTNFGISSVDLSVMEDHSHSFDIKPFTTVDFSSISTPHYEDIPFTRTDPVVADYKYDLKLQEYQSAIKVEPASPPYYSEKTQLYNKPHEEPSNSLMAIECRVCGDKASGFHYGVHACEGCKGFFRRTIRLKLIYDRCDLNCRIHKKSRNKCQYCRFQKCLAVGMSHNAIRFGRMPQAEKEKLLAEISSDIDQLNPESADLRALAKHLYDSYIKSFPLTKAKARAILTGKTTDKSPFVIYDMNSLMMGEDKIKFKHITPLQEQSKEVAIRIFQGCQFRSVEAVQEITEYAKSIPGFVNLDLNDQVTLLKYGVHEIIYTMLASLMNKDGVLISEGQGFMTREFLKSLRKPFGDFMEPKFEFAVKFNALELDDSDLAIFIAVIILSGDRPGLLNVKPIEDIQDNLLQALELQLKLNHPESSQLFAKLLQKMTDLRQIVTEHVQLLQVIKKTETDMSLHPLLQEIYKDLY

For `CCN(CC)CCc1nc(-c2ccccc2)no1`, the Potency entry in [1], in assay [2], in assay [3], in assay [4] and in assay [5] was “inactive” throughout. Besides, the compound was classed as inactive in [6].

For `CCCCOc1ccc(CC(=O)NO)cc1`, the Potency result in assay [1], in assay [2], in [3], in assay [4], in assay [7] and in assay [8] was “inactive” throughout. The Potency entry in assay [5] was “inactive”. The compound was classed as inactive in assay [6].

`Cc1ccc2c(ccc3ccccc32)c1`: the Potency entry in assay [1], in assay [2], in assay [3], in assay [4], in assay [9] and in assay [8] was “inactive” each time. In [5], the Potency entry was “inactive”. For the same compound, the outcome in [6] was inactive.

Take `CC(=O)Nc1ccc(/C=N/NC(N)=S)cc1`: the Potency entry in assay [1], in assay [2], in [3], in [4], in assay [9] and in assay [8] was “inactive” each time. Further, the Potency entry in [5] is “inactive”. For the same compound, the compound was classed as inactive in assay [6].

With `CC(=O)/C=C/C1C(C)=CCCC1(C)C` (stereo not given), the Potency result in assay [1], in assay [2], in [3], in assay [4], in assay [9] and in assay [8] was “inactive” throughout. In addition, the Potency entry in assay [5] is “inactive”. Also, the compound was called inactive in assay [6].

In the case of `COc1ccc(C(C)=O)cc1`, the Potency result in [1], in assay [2], in assay [3], in assay [4], in [7] and in [5] was “inactive” throughout. Moreover, the result in [6] was inactive.

On to `CN1CCC(=C2c3ccccc3C=Cc3ccccc32)CC1`, for which the Potency entry in assay [1], in assay [2], in assay [3], in [4], in assay [9] and in assay [5] was “inactive” in each case. For the same compound, in assay [6], the outcome was inactive.

In the case of `Cc1cc(C)c(S(=O)(=O)O)cc1N=Nc1cc(S(=O)(=O)O)c2ccccc2c1O`, the values for the Potency in assay [1] and in assay [3] were 24.3 µM (active) and 27.3 µM (active), respectively. For the same compound, the Potency entry in assay [2], in assay [4], in assay [8] and in assay [5] was “inactive” throughout. For the same compound, the call in [6] was inactive.

For `O=C(Nc1ccccc1)OCC(CN1CCCCC1)OC(=O)Nc1ccccc1` (stereo not given), the Potency result in [1], in [2], in [3], in assay [7], in assay [8] and in [5] was “inactive” in each case. Further, the Potency in assay [10] is 16.8 µM (active). In assay [6], the result was inactive.

With `CN1CCN(C2=Nc3ccccc3Sc3ccc(Cl)cc32)CC1`, the Potency result in assay [1], in assay [2], in assay [3], in [10], in assay [7] and in assay [9] was “inactive” in each case. The Potency entry in assay [8] and in assay [5] was “inactive” throughout. Moreover, in assay [6], the call was inactive.

For `CC(O)C1CCCCC1` (stereo not given), the Potency result in [1], in assay [2], in [3], in [4], in [7] and in assay [5] was “inactive” in each case. Besides, the compound was called inactive in [6].

With `CC(C)c1ccc2c(C(C)C)cc(C(C)C)c(S(=O)(=O)O)c2c1`, the Potency entry in assay [1], in assay [2], in assay [3], in assay [4], in assay [7] and in assay [5] was “inactive” in each case. The compound was called inactive in assay [6].

As to `O=C(O)[C@@H]1[C@H]2C[C@H]3c4[nH]c5ccccc5c4CCN3C[C@@H]2CC[C@@H]1O`, the Potency entry in [1], in assay [3], in assay [4], in assay [9], in assay [8] and in [5] was “inactive” each time. For the same compound, in [2], the Potency is 7.17 µM (active).

With `CN(C)CC[C@@H](c1ccc(Br)cc1)c1ccccn1`, the Potency entry in assay [1], in [2], in assay [3], in assay [4], in [8] and in assay [5] was “inactive” throughout. Besides, in assay [6], the compound was classed as inactive.

As to `CN(c1nccc(=O)[nH]1)C1CCN(c2nc3ccccc3n2Cc2ccc(F)cc2)CC1`, the Potency entry in assay [1], in assay [2], in assay [3], in assay [4], in [7] and in assay [8] was “inactive” each time. The Potency result in [5] was “inactive”. Besides, the compound was called inactive in assay [6].

With `c1ccc(-c2nc[nH]c2-c2ccccc2)cc1`, the Potency result in [1], in assay [2], in assay [3], in assay [4], in [7] and in assay [8] was “inactive” each time. Besides, in [5], the Potency result is “inactive”. Also, the compound was called inactive in assay [6].

Turning to `Nc1ccc(C(=O)Nc2ccccc2N)cc1`, the Potency result in assay [1], in assay [3], in assay [7] and in assay [5] was “inactive” each time. Moreover, the figures for the Potency in [2] and in [4] were 26.6 µM (active) and 9.52 µM (active), respectively.

Take `CN(C)CCCNCCCN`: the Potency result in assay [1], in [2], in assay [3], in assay [4], in assay [8] and in assay [5] was “inactive” throughout. The compound was classed as inactive in assay [6].

Take `C[C@H](CCC(=O)O)[C@H]1CC[C@H]2[C@@H]3[C@H](O)C[C@@H]4C[C@H](O)CC[C@]4(C)[C@H]3CC[C@]12C`: the Potency result in [1], in [2], in [3], in [4], in assay [7] and in assay [8] was “inactive” throughout. The Potency entry in assay [5] was “inactive”. Besides, the compound was classed as inactive in [6].

With `O=C(c1ccccc1)c1ccc2n1CCC2C(=O)O` (stereo not given), the Potency entry in assay [1], in assay [2], in assay [3], in assay [10], in assay [9] and in assay [8] was “inactive” each time. The Potency entry in assay [5] is “inactive”. Also, the outcome in assay [6] was inactive.

Regarding `CCCCCC/C=C/C=O`, the Potency entry in assay [1], in assay [3], in assay [4], in assay [7], in [9] and in [8] was “inactive” each time. For the same compound, the Potency entry in assay [5] was “inactive”.

Consider `CCCCCCCCCCCCCCC1CO1` (stereo not given), for which the Potency result in assay [1], in assay [3], in [4], in [10], in [7] and in [9] was “inactive” throughout. Also, the Potency entry in [8] is “inactive”. In addition, in assay [6], the compound was called inactive.

Take `N=C(N=C(N)N)N1CCOCC1`: the Potency result in assay [1], in [2], in assay [3], in assay [8] and in [5] was “inactive” throughout. Besides, in assay [6], the outcome was inactive.
